This is part of a sample that, as a whole, favours compounds with a hit. Of some 79,000 tested, about 15% had one in any assay. Unmarked numbers belong to inactive results. The source made the active and inactive calls. Rule as the data show it: active = growth inhibition above about 70%; inactive = the rest.
Assays:
[1] = NCI Yeast Anticancer Drug Screen. Data for the rad50 strain (AID 155);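 also: 0% = growth of vehicle-only cultures of the same strain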; conditions: S. cerevisiae rad50 strain growth inhibition, stronger effect = higher value
Outline: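 Compounds were tested on a yeast strain with an engineered DNA damage repair alteration; the reported value is growth inhibition normalised to vehicle treatment.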

[2] = NCI Yeast Anticancer Drug Screen. Data for the mec2-1 strain (AID 157); conditions: S. cerevisiae mec2-1 strain, stronger effect = higher value
Outline: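 Mutant yeast (mec2-1) grown with compound; growth inhibition relative to vehicle control reported.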

[3] = NCI Yeast Anticancer Drug Screen. Data for the sgs1 mgt1 strain (AID 161);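 also: 0% = growth of cultures given vehicle only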; conditions: S. cerevisiae sgs1 mgt1 strain, stronger effect = higher value
Outline: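 This yeast growth screen uses a strain with defined DNA-repair lesions; compound-treated growth is compared with vehicle-treated growth.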

[4] = NCI Yeast Anticancer Drug Screen. Data for the cln2 rad14 strain (AID 165);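 also: 0% = growth equal to vehicle treated cultures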; conditions: S. cerevisiae cln2 rad14 strain, stronger effect = higher value
Outline: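 Readout is yeast growth inhibition versus vehicle-treated controls, using a strain with cln2 and rad14 alterations exposed to compound.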

[5] = NCI Yeast Anticancer Drug Screen. Data for the bub3 strain (AID 167); conditions: S. cerevisiae bub3 mutant strain, stronger effect = higher value
Outline: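 Growth of a checkpoint-deficient yeast mutant is measured after compound exposure. Values represent inhibition relative to vehicle.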

[6] = NCI Yeast Anticancer Drug Screen. Data for the mlh1 rad18 strain (AID 175); conditions: S. cerevisiae mlh1 rad18 strain growth inhibition, stronger effect = higher value
Outline: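 Genetically defined yeast (DNA repair-deficient) exposed to compounds; growth inhibition determined relative to vehicle.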

[7] = at 5.0 µM (retest, dose inferred, filed as 0.5)
[8] = at 50.0 µM (retest, dose inferred, filed as 5.0)

Row | SMILES | growth inhibition [1, 7] | growth inhibition [1, 8] | growth inhibition ([1]; at 50.0 µM) | growth inhibition [2, 7] | growth inhibition [2, 8] | growth inhibition ([2]; at 50.0 µM) | growth inhibition [3, 7] | growth inhibition [3, 8] | growth inhibition ([3]; at 50.0 µM) | growth inhibition [4, 7] | growth inhibition [4, 8] | growth inhibition ([4]; at 50.0 µM) | growth inhibition [5, 7] | growth inhibition [5, 8] | growth inhibition ([5]; at 50.0 µM) | growth inhibition [6, 7] | growth inhibition [6, 8] | growth inhibition ([6]; at 50.0 µM)
1 | O=C(O)CC1c2ccccc2-c2ccccc21 | -5% | 36% | 87.7% (active) | -24% | 24% | 64.5% | -4% | 31% | 78.7% (active) | -3% | 54% | 43.9% | -6% | 82% (active) | 82.8% (active) | -7% | 67% | 79.3% (active)
2 | CCCCCCCCCCCCNCC(=O)O | -2% | 80% (active) | 92.9% (active) | 1% | 60% | 87.6% (active) | 3% | 23% | 74.5% (active) | 1% | 53% | -6.3% | 7% | 67% | 92.2% (active) | 3% | 55% | 92% (active)
3 | NC(=S)C(=S)N/C=C(/c1ccc(Cl)cc1)S(=O)(=O)Cc1ccc(Cl)cc1 | 1% | 98% (active) | 97.3% (active) | -17% | 99% (active) | 96.2% (active) | -3% | 98% (active) | 96.8% (active) | -19% | 97% (active) | 94.8% (active) | 21% | 98% (active) | 96.7% (active) | 4% | 98% (active) | 97.3% (active)
4 | Cc1ccccc1C(CC(=O)O)C(C)c1ccccc1 (configuration not stated) | 14% | 53% | 20.5% | 18% | 53% | 88.8% (active) | 9% | 66% | 77.9% (active) | 13% | 60% | 73.2% (active) | 32% | 80% (active) | 97.2% (active) | 12% | 45% | 86.2% (active)
5 | CC(=O)O[C@@H]1CO[C@H]2O[C@H]3[C@@H](C(C=O)=C[C@H](O)[C@@H]4C5=C(C(C)C)CC[C@]5(C)CC[C@@]34C)[C@@]2(O)C1=O | 99% (active) | 99% (active) | 92.1% (active) | 99% (active) | 100% (active) | 92.8% (active) | 97% (active) | 100% (active) | 92.7% (active) | 94% (active) | 98% (active) | 91% (active) | 97% (active) | 99% (active) | 91.3% (active) | 98% (active) | 99% (active) | 91.7% (active)
6 | CC(C)(C)C(=O)CC(Cc1nccc2ccccc12)c1ccco1 (configuration not stated) | -3% | 94% (active) | 98.7% (active) | -5% | 96% (active) | 99.2% (active) | -3% | 97% (active) | 98.7% (active) | 2% | 94% (active) | 98% (active) | -1% | 94% (active) | 99.2% (active) | -8% | 97% (active) | 98.9% (active)
7 | N=C(N)SCc1cc(Cl)cc(Cl)c1O | 8% | 20% | 55.2% | 4% | -6% | -1.85% | 1% | 1% | 16% | -18% | -72% | -2% | -14% | -19% | -9.35% | -5% | 42% | 80.2% (active)
8 | CN1CC[N+](C)(Cc2ccc(C[N+]3(C)CC[N+](C)(Cc4ccc(CCl)cc4)CC3)cc2)CC1 (configuration not stated) | 2% | 97% (active) | 99.2% (active) | 4% | 95% (active) | 99.4% (active) | 2% | 83% (active) | 99.4% (active) | -3% | 95% (active) | 98.1% (active) | 1% | 98% (active) | 99.5% (active) | 2% | 98% (active) | 99.3% (active)
9 | OC(COc1ccc(Cl)cc1)CN1CCN(c2cccc(Cl)c2)CC1 (configuration not stated) | 20% | 99% (active) | 95.8% (active) | 37% | 100% (active) | 93.9% (active) | 80% (active) | 100% (active) | 98.5% (active) | 20% | 99% (active) | 85.8% (active) | 25% | 98% (active) | 95.5% (active) | 62% | 99% (active) | 96.3% (active)
10 | COc1ccc(NS(=O)(=O)c2ccc(N=Cc3c4ccccc4nc4cc(Cl)ccc34)cc2)nn1 | 23% | -9% | 94.2% (active) | 14% | -5% | 91.8% (active) | 17% | -8% | 95.6% (active) | 5% | -6% | 36.9% | 22% | -4% | 52.2% | 13% | -4% | 95.8% (active)
11 | c1nc2nc(N3CCOCC3)nc(N3CCCCC3)c2[nH]1 | -22% | -14% | -1.35% | -18% | -18% | 3.25% | 2% | 2% | 2.45% | -2% | 0% | 6.7% | -1% | -9% | -43.2% | -19% | 10% | -0.15%
12 | COc1ccc(OC)c(CC(Cl)(C#N)C#N)c1 | 33% | 99% (active) | 98.2% (active) | 48% | 100% (active) | 99.8% (active) | 48% | 99% (active) | 99.7% (active) | 20% | 99% (active) | 99% (active) | 34% | 99% (active) | 99.8% (active) | 61% | 99% (active) | 99.6% (active)
13 | O=C(Nc1ccccc1)c1ccccc1O | 2% | 93% (active) | 86.2% (active) | -2% | 91% (active) | 79.5% (active) | 2% | 87% (active) | 92.6% (active) | -3% | 84% (active) | 73.8% (active) | -2% | 92% (active) | 86% (active) | -4% | 98% (active) | 97.2% (active)
14 | NNc1cc(C(F)(F)F)nc2ccccc12 | -133% | -80% | 35.5% | -48% | -46% | 3.1% | -53% | -48% | -21.1% | -56% | -88% | 34.1% | -65% | -75% | 1.45% | -108% | -95% | 64.8%
15 | CCOC(=O)c1c[nH]cc1-c1cn(S(=O)(=O)c2ccccc2)cc1C | 38% | 12% | 29.2% | 34% | 14% | 18.2% | 69% | 21% | 49.6% | 38% | 15% | 43.5% | 89% (active) | 38% | 44% | 82% (active) | 28% | 49%
16 | Cc1c(Cl)c(Cl)cc([N+](=O)[O-])c1Cl | 41% | 49% | 24.9% | 51% | 45% | 37.6% | -5% | 15% | 46% | 31% | 47% | -6.9% | 11% | 38% | 52.4% | 25% | 46% | 19.4%
17 | CCCCN(CCCC)CC(O)c1cc(-c2ccc(Cl)cc2)nc2cc(C)ccc12 (configuration not stated) | -5% | 97% (active) | 99.2% (active) | 17% | 98% (active) | 99.2% (active) | 11% | 99% (active) | 99.6% (active) | 5% | 97% (active) | 96.2% (active) | 6% | 97% (active) | 98.9% (active) | 33% | 98% (active) | 99.1% (active)
18 | COc1cccc(/C=N/NC(=O)c2c(-c3ccccc3)noc2C)c1O | 47% | 70% (active) | 85% (active) | 26% | 86% (active) | 84.1% (active) | 45% | 82% (active) | 89.2% (active) | 25% | 51% | 83.3% (active) | 42% | 85% (active) | 85.5% (active) | 58% | 87% (active) | 81.8% (active)
19 | Cc1cc(Cl)ccc1N1C(=O)C(=O)C(c2nc3ccccc3o2)C(=O)C1=O | 31% | 98% (active) | 86.3% (active) | 21% | 99% (active) | 64.7% | 38% | 98% (active) | 88.8% (active) | 31% | 98% (active) | 79.9% (active) | 22% | 96% (active) | 49.1% | 25% | 96% (active) | 87.8% (active)

Reference: PubChem BioAssay (NCI)
